Hits are enriched below; roughly 2.4% of the tested compounds scored in any of these assays.
D2 ag-1: HTS Assay for Allosteric Agonists of the Human D2 Dopamine Receptor: Primary Screen for Agonists; activation, % at 2 µM; HEK293 T-REx D2 cells, calcium flux agonist mode; D(2) dopamine receptor (Homo sapiens), P14416; 0.53% of 340,000 active;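 active = activation over 3 SD above normal in the single-dose calcium agonist read, cut at about 30% in these data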
Target sequence (P14416 whole entry, looked up): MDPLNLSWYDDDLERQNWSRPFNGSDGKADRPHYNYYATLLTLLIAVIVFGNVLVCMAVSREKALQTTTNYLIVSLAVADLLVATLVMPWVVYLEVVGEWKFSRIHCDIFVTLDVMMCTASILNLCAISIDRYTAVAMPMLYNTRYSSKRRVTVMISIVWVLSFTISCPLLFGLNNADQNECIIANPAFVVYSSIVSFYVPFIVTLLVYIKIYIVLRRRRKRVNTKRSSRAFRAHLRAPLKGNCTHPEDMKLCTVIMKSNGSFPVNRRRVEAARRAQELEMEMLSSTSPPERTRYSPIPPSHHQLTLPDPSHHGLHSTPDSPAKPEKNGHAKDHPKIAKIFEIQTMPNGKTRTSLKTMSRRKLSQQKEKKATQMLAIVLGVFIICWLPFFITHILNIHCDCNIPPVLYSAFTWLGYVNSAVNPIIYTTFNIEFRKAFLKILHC
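In this primary screen, compounds producing a positive calcium signal within 180 s of addition to tetracycline-induced, force-coupled HEK293 Trex D2 cells are flagged; cells are dye-loaded with a no-wash calcium kit beforehand.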
D2 PAM-1: Beta-Arrestin HTS for Positive Allosteric Modulators of the Human D2 Dopamine Receptor: Potentiators | AID 624464, 2012 | DiscoveRx D2 beta-arrestin cells, luminescence, 90 min; 100% = 57 uM dopamine signal | 0.23% of 360,000 active | potentiation, % (concentration not given with the values); in the data active = potentiation above about 50%; inconclusive = mostly about 30% to 49%
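PathHunter beta-arrestin assay in DiscoveRx D2 cells. Compounds were added with an EC20 of dopamine (50 nM final) for 90 min at 37 deg C. Luminescence was read 1 h after detection reagent, with 57 uM dopamine as the EC100 control.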
D2 ag-2: Beta-Arrestin HTS for Positive Allosteric Modulators of the Human D2 Dopamine Receptor: Agonists; DiscoveRx PathHunter D2 beta-arrestin, luminescence, 90 min; 100% = 57 uM dopamine signal; 0.084% of 360,000 active; AID 624465, 2012; D(2) dopamine receptor (Homo sapiens), P14416; activation, % (no concentration beside the values); in the data active = activation above about 40%; inconclusive = between about 15% and that limit
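Agonist mode: compounds alone added to overnight-plated D2 PathHunter cells for 90 min at 37 C, with 57 uM final dopamine (EC100) defining full response. Beta-arrestin recruitment detected by chemiluminescent reagent, read after 1 h at ambient temperature.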
D2 antag: HTS Assay for Allosteric Antagonists of the Human D2 Dopamine Receptor: Primary Screen for Antagonists; HEK293 TREx D2 cells, calcium flux, dopamine EC80; 2% of 340,000 active; inhibition, % at 10 µM; in the data active = inhibition above about 30%; inactive = below that, where a call was filed
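Read-out: kinetic calcium fluorescence (1 cycle/s) in inducible HEK293 T-REx D2 cells after an EC80 dopamine addition that followed 180 s compound preincubation. Loss of the dopamine response indicates antagonism.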
D2 PAM-2: HTS Assay for Positive Allosteric Modulators of the Human D2 Dopamine Receptor: Primary Screen for Potentiators. D(2) dopamine receptor (Homo sapiens), P14416. HEK293 T-REx D2, calcium flux, EC20 dopamine potentiation. potentiation, % at 10 µM. 0.34% of 340,000 active. AID 485347, 2010;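 active = potentiation over 3 SD above the plate norm, cut at about 30% in these data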
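Potentiation of an EC20 dopamine calcium response is measured in a force-coupled, tetracycline-inducible Hek293 Trex D2 line. Compound-only kinetic reads over 180 s flag agonists before dopamine addition.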
Numbers stand for hits; n = inactive; u = inconclusive; x = not tested or not shown; ! = a repeat was not active.

SMILES	D2 ag-1	D2 PAM-1	D2 ag-2	D2 antag	D2 PAM-2
COc1ccc(C(c2c(O)c3ccccc3oc2=O)c2c(C)n(C)n(-c3ccccc3)c2=O)cc1 (stereo not drawn)	n	n	n	93	n
O=C(COC(=O)Cc1ccccc1)Nc1nnc(-c2ccccc2)o1	n	n	n	31	n
CC(=O)c1ccc(OC(NC(=O)c2ccco2)C(Cl)(Cl)Cl)cc1 (stereo not drawn)	n	n	n	n	32
Cc1ccc(Cn2cccc(C(=O)Nc3ccc4c(c3)OCCO4)c2=O)cc1	n	x	x	x	n
O=C(Nc1ccon1)c1cccn(Cc2cccc([N+](=O)[O-])c2)c1=O	n	x	x	x	n
C[C@@H]1C(=O)O[C@@H]2[C@H](O)C34[C@@H]5OC(=O)C3(O[C@H]3OC(=O)[C@H](O)C34[C@H](C(C)(C)C)[C@H]5O)[C@@]12O (stereo partly drawn)	n	n	n	37	n
CCOC(=O)c1ccc(NC(=O)c2cccn(Cc3ccccc3F)c2=O)cc1	n	x	x	x	n
Cc1nn(CC(C)C)c(Cl)c1C(=O)NC1CCCCC1	n	n	n	30	n
O=C1CC(c2ccc(F)cc2)c2c(c3ccccc3oc2=O)O1 (stereo not drawn)	x	x	x	x	n
COc1ccc(-c2nc(CN3C(=O)CN=C(c4ccccc4)c4ccccc43)c(C)o2)cc1OC	n	x	x	x	n
COc1ccccc1N1CCN(Cc2ccccc2F)CC1	n	n	n	81	n
CCCCn1c(O)c(C(C)=NCCc2c[nH]c3ccccc23)c(=O)[nH]c1=O	n	n	n	n	n
CCCC(=O)NC1=C(N2CC2)C(=O)C(NC(=O)CCC)=C(N2CC2)C1=O	x	n	n	x	x
CCCCn1c(N)c(C(=O)OCCOC)c2nc3ccccc3nc21	x	n	n	x	x
CC1(C)CSC(=NCc2ccccc2)N1	73	n	n	56	n
Cc1cccc(N2CCN(Cc3ccc4c(c3)OCO4)CC2)c1C	n	n	n	66	n
COc1ccccc1-n1c(-c2ccccc2)nc2ccccc2c1=O	n	n	n	40	n
Cc1nn(CC(C)C)c(Cl)c1C(=O)NC1CCCC1	x	n	n	x	x
COC(=O)C1=C(c2ccc(-c3ccccc3)c(F)c2)C[C@@H]2CC[C@H]1N2C(=O)NCC1CC1	n	n	n	n	n
Cc1ccccc1-c1nn2c(=O)cc(CN3CCN(C(=O)COc4ccccc4Cl)CC3)nc2s1	n	x	x	x	n
CCOc1ccc(C2C(C#N)=C(N)Oc3c2c(=O)oc2ccccc32)cc1 (stereo not drawn)	n	n	n	31	n
COc1ccc(C)cc1NC(=O)c1cccn(Cc2cccc([N+](=O)[O-])c2)c1=O	x	x	x	x	n
COc1ccccc1N1CCN(CCc2ccccc2)CC1	n	n	n	73	n
Cc1ccc(Cl)cc1NC(=O)N(Cc1ccc2c(c1)OCO2)C1CCN(Cc2ccccc2)CC1	n	x	x	x	n
Cc1cccc(N2CCN(CCc3ccccc3)CC2)c1C	n	n	n	n	n
SMILES	D2 ag-1	D2 PAM-1	D2 ag-2	D2 antag	D2 PAM-2
COc1ccc2c(c1O)-c1c(OC)c(OC)cc3c1[C@H](C2)N(C)CC3	n	n	n	n	n
Clc1ccc(C(OCCN2CCCCC2)c2ccccc2)cc1 (stereo not drawn)	n	n	n	43	n
CN1/C(=C\C=C\C2=[N+](C)c3ccc4ccccc4c3C2(C)C)C(C)(C)c2ccccc21	n	x	x	39	n
COc1ccc2c(c1)C1OCCNC1CC2 (stereo not drawn)	x	n	n	x	x
COc1ccccc1N1CCN(Cc2ccccc2Cl)CC1	n	n	n	79	n
ON1C2CCCCC2N(O)C1c1ccccc1F (stereo not drawn)	n	n	n	50	n
Cc1ccc2c(c1)C1CN(C)CCC1N2S(=O)(=O)c1ccccc1 (stereo not drawn)	n	n	n	44	n
COC(=O)C1=C(c2c(C)noc2C)C[C@@H]2CC[C@H]1N2C(=O)NCCO	n	n	n	n	n
C1=C(CCNCc2ccccc2)CCCC1	n	n	n	39	n
COc1ccc2c(c1OC)CN1CCc3cc4c(cc3[C@H]1C2)OCO4	n	n	n	n	n
CCN1CCN(Cc2cc(Br)ccc2O)CC1	n	n	n	64	n
COC(=O)C1=C(c2ccc(-c3ccccc3)c(F)c2)C[C@@H]2CC[C@H]1N2C(=O)NC1Cc2ccccc2C1	n	n	n	38	n
COc1ccccc1N1CCN(Cc2ccc(Br)cc2)CC1	n	n	n	94	n
CCCCCCn1c(O)c(C=Nc2ccccc2N2CCOCC2)c(=O)[nH]c1=S	n	n	n	37	n
Cc1cccc(CN2C(=O)CN=C(c3ccccc3)c3cc(Cl)ccc32)c1	n	x	x	x	n
O=C(COc1cc(Cl)ccc1Cl)Nc1ccc(Cl)cc1C(=O)c1ccccc1	n	x	x	x	n
COc1cc(Br)cc(CN2CCN(C)CC2)c1O	n	n	n	n	n
Cc1oc(-c2ccc(Cl)cc2)nc1CN1C(=O)CN=C(c2ccccc2)c2ccccc21	x	x	x	x	n
CCOC(=O)c1c(N)n(CCCOC(=O)c2ccco2)c2nc3ccccc3nc12	n	86	u	n	n
CCn1cc(C(=O)NCc2ccccc2)c2ccccc21	n	n	n	n	n
CN(C)Cc1c[nH]c2cc([N+](=O)[O-])ccc12	x	n	n	x	x
O=C1CC(c2ccccc2Br)c2c(c3ccccc3oc2=O)O1 (stereo not drawn)	n	x	x	x	n
O=C(/C=C/c1c[nH]c2ccccc12)c1c(O)n(CCc2ccccc2)c(=O)[nH]c1=O	40	n	n	37	n
CN1CCN(c2cc([N+](=O)[O-])ccc2Cl)CC1	n	n	n	69	n
COc1ccc(Br)cc1CN1CCN(CCO)CC1	n	n	n	55	n
SMILES	D2 ag-1	D2 PAM-1	D2 ag-2	D2 antag	D2 PAM-2
CCn1cc(C(=O)O)c(=O)c2ccc(C)nc21	n	n	n	41!	n
O=C1N(c2nncs2)CCN1[N+](=O)[O-]	n	69	n	n	n
CN1CCN(c2c[nH]c(=O)[nH]c2=O)CC1	n	n	n	36	n
CCc1ccc(-c2nn(Cc3ccccc3)cc2C=O)cc1	n	n	n	35	n
O=c1c2ccccc2nc(/C=C\c2ccc(F)cc2)n1-c1ccccc1F	n	x	x	x	n
CCOc1ccc2nc(NC(=O)c3cccn(Cc4ccc(Cl)cc4)c3=O)sc2c1	x	x	x	x	n
